Test results taken from PubChem BioAssay.
Active and inactive are the calls of the source.

Key:
[1] = compounds binding Alexa647 anti-His antibody – biochemical, small-molecule microarray, 635 nm fluorescence, artefact control for SMM control protein annotation, primary screen (AID 1128); settings: higher = more signal;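 note: score merges feature fluorescence with signal-to-noise for each printed compound spot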
[2] = system: Human papillomavirus type 1a E7 protein (residues 1-88); assay: HPV1a E7 small-molecule binders, primary screen, biochemical, small-molecule microarray, residues 1-88, 635 nm (AID 1129); settings: small-molecule microarray binding, fluorescence 635 nm; higher = more signal
[3] = target: Focal adhesion kinase 1 (Homo sapiens) (UniProt Q05397); assay: PTK2 protein binding on printed compound slides – biochemical, small-molecule microarray, 635/667 nm fluorescence, BSA, DTT, primary screen (AID 1130); settings: 635 nm fluorescence, higher = more signal;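 note: composite of spot emission at 667 nm and signal to noise over triplicate slides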
Focal adhesion kinase 1 (Homo sapiens), sequence (Q05397 whole entry, looked up): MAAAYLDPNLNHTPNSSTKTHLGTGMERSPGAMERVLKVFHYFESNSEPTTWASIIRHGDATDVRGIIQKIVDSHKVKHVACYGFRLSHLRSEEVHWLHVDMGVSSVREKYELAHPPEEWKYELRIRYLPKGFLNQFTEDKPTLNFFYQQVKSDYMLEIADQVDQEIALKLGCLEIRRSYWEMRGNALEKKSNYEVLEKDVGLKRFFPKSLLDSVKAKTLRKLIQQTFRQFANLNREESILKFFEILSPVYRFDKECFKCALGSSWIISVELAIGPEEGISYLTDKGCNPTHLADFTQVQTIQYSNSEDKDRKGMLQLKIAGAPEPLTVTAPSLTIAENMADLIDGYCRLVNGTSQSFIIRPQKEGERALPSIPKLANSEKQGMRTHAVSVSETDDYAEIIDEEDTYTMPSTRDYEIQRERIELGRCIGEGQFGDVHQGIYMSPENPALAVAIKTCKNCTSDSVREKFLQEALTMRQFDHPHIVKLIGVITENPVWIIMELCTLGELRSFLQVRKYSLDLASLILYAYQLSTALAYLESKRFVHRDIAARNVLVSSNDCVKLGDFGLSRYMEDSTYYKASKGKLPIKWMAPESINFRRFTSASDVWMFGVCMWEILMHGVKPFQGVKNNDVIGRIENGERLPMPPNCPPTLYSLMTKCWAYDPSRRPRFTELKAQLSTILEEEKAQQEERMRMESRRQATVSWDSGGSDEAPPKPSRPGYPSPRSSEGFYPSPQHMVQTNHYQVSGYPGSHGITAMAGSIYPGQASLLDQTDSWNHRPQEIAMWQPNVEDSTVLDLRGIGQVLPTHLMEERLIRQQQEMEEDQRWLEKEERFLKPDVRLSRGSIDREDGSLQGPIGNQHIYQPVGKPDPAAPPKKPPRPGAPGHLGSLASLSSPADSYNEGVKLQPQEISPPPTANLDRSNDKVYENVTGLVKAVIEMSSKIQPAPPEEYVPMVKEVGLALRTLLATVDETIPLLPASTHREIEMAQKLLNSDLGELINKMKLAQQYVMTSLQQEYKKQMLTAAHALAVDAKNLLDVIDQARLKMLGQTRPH

[4] = system: Fibrinogen (Alexa647-labelled); assay: Alexa647-fibrinogen binding to printed small molecules – biochemical, small-molecule microarray, 635/667 nm fluorescence, artefact control for SMM control-protein annotation, profiling panel (AID 1131); settings: fibrinogen-A647 binding fluorescence, higher = more signal;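 note: z-score merges 667 nm fluorescence with per-spot signal-to-noise over triplicate slides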
[5] = target: Follistatin (Homo sapiens) (UniProt P19883); assay: FST protein binding to printed compounds – biochemical, small-molecule microarray, 635/667 nm fluorescence, primary screen (AID 1132); settings: 635 nm fluorescence, higher = more signal
Follistatin (Homo sapiens), sequence (P19883 whole entry, looked up): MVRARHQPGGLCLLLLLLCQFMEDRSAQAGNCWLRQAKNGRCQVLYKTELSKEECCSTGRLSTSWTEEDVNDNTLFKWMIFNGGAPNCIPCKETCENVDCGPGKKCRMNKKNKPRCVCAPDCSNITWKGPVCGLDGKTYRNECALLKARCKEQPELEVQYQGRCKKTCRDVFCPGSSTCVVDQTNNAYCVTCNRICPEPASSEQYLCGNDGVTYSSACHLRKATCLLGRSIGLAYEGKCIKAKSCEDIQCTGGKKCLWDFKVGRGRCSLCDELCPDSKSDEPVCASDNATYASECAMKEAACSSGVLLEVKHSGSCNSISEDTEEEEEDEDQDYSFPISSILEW

[6] = target: Fibroblast growth factor 2 (Homo sapiens) (UniProt P09038); assay: basic fibroblast growth factor binding to printed compounds – biochemical, small-molecule microarray, 635/667 nm fluorescence, primary screen (AID 1133); settings: FGF2, fluorescence 635/667, higher = more signal
Fibroblast growth factor 2 (Homo sapiens), sequence (P09038 whole entry, looked up): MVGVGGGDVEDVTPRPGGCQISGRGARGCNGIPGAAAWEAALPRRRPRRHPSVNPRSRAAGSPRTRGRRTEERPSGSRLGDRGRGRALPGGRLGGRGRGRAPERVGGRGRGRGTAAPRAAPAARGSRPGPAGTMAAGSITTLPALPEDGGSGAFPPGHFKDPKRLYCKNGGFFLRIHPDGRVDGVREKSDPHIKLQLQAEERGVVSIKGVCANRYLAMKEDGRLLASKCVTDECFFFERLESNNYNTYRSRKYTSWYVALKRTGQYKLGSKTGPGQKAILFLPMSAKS

[7] = JC-1 mitochondrial potential readout, lung cancer cells – cell-based, A549, JC-1 fluorescence, basal, 24 h, 100 nL, profiling panel (AID 1138); settings: higher = more signal;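 note: A549 lung adenocarcinoma cells under basal conditions with no added stimulus; test concentration not given here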
Lefty1 = Lefty1 protein binding to printed compounds – biochemical, small-molecule microarray, 635/667 nm fluorescence, primary screen (AID 1139); settings: fluorescence 635/667, higher = more signal
[8] = system: wheat germ agglutinin (Triticum aestivum), Alexa647-labelled; assay: Alexa647-WGA lectin binding to printed small molecules – biochemical, small-molecule microarray, 635/667 nm fluorescence, artefact control for SMM control-protein annotation, profiling panel (AID 1140); settings: WGA-A647 binding, 635 nm fluorescence, higher = more signal;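 note: score merges 667 nm feature emission with signal to noise over triplicate slides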
[9] = target: Luciferin 4-monooxygenase (Photinus pyralis) (UniProt P08659); assay: inhibition of purified Photinus pyralis luciferase – biochemical, luminescence, purified enzyme, 2006 set, primary screen (AID 1141); settings: purified firefly luciferase, SteadyGlo luminescence, 30 min; higher = more signal, called active from +8 up or from −8 down;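 note: cell-free assay with purified firefly luciferase at 100 ng per well in PBS; test concentration not given here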
Luciferin 4-monooxygenase (Photinus pyralis), sequence (P08659 whole entry, looked up): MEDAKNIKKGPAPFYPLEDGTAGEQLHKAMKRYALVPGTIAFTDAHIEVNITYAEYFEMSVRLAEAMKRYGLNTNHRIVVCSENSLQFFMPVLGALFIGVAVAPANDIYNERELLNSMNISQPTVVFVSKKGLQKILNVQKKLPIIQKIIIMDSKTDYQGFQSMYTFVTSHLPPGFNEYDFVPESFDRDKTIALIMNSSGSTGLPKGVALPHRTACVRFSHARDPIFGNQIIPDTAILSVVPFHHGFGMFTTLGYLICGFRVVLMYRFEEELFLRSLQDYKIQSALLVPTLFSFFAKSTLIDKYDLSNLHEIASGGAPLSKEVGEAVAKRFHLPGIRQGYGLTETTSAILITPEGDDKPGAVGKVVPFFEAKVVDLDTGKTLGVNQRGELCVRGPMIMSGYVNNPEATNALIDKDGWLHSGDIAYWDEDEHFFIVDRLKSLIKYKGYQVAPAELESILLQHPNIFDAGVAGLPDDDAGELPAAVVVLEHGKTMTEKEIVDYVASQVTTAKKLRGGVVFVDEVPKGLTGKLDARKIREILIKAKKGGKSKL

| SMILES | composite z-score [1] | composite z-score [2] | composite z-score [3] | composite z-score [4] | composite z-score [5] | composite z-score [6] | z-score [7] | composite z-score (Lefty1) | composite z-score [8] | z-score [9] |
| --- | --- | --- | --- | --- | --- | --- | --- | --- | --- | --- |
| O=C1[C@@H]2[C@@H](CC(COc3ccccc3)=C3[C@@H](CCc4ccccc4)OB(O)C[C@@H]32)C(=O)N1Cc1ccccc1 | -0.147 | 0.871 | 0.034 | 0.0907 | 0.445 | 0.161 | 1.83 | 0.212 | 0.344 | -1.06 (inactive) |
| CCOC(=O)C1=CCC(c2ccco2)N(S(=O)(=O)c2ccc(C)cc2)C1 (stereo not given) | 1.1 | 1.2 | 0.841 | 0.965 | 1.1 | 0.377 | -0.664 | 0.851 | 0.832 | -1.58 (inactive) |
| COC(=O)c1c2oc(c1C(=O)OC)C(=O)N1CCC[C@H]1Cn1nncc1CN(Cc1ccccc1)C(=O)N[C@H](CO)CC2 | 0.328 | -0.243 | 0.291 | 0.676 | 0.423 | 1.04 | 0.39 | 0.783 | 0.18 | -1.29 (inactive) |
| COc1ccc([Si](C)(C)[C@H]2[C@H](CCO)O[C@@]3(C(=O)N(Cc4ccccc4)c4ccc(N5C(=O)c6ccccc6Oc6ccccc65)cc43)[C@@H]2C)cc1 | 0.814 | 0.885 | -0.21 | -0.0167 | -0.4 | 1.02 | 0.616 | -0.204 | 1.23 | 0.666 (inactive) |
| CO[C@H]1O[C@H](CO)[C@@H](OC(=O)CCc2ccccc2)[C@H](OC(=O)c2cc3ccccc3[nH]2)[C@H]1OC(=O)c1cc2ccccc2[nH]1 | 1.37 | 1.01 | 0.332 | 0.824 | 1.26 | 1.31 | -0.201 | 0.845 | 0.726 | -0.105 (inactive) |
| C#C[C@@H](CC)O[Si](C#CCCCC#N)(C(C)C)C(C)C | 2.55 | 0.0253 | 0.278 | -0.014 | -0.295 | 0.895 | 0.168 | 0.232 | -0.0711 | -0.732 (inactive) |
| Cc1nc2cc(Br)ccc2c(=O)n1Cc1cccc(O)c1 | 0.391 | 0.941 | 0.872 | 0.539 | 1.38 | 1.81 | 0.287 | 1.22 | 0.334 | 6.4 (inactive) |
